Test results: PubChem BioAssay (NCI)
This is part of a sample that, as a whole, favours compounds with a hit. Of some 83,000 tested, about 20% had one in any assay.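 Method: cells in 96-well plates; compound added at one concentration; 48 h incubation; percent growth measured; values under 10 scored active.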 Calls of active or inactive are those of the source.

Tests used:
Test in all cases: NCI-60 one-dose screen, 48 h (100 = growth as untreated, 0 = no growth, -100 = all killed)
SR leukemia = conditions: 10 µM unless noted
RPMI-8226 leukemia = conditions: 10 µM unless noted
OVCAR-8 ovarian = conditions: 10 µM unless noted
OVCAR-5 ovarian = conditions: 10 µM unless noted
OVCAR-4 ovarian = conditions: 10 µM unless noted
SK-OV-3 ovarian = conditions: 10 µM unless noted
IGROV1 ovarian = conditions: 10 µM unless noted
OVCAR-3 ovarian = conditions: 10 µM unless noted
HS 578T breast = conditions: 10 µM
NCI/ADR-RES ovarian = conditions: 10 µM unless noted
T-47D breast = conditions: 10 µM unless noted
BT-549 breast = conditions: 10 µM unless noted
MDA-MB-435 melanoma = conditions: 10 µM unless noted
SW-620 colon = conditions: 10 µM unless noted
HCT-116 colon = conditions: 10 µM unless noted
HCC-2998 colon = conditions: 10 µM unless noted
KM12 colon = conditions: 10 µM unless noted
MCF7 breast = conditions: 10 µM unless noted

Measured: growth

O=C(CN1CCN(c2ccccc2)CC1)N1CCN(c2nnc(-c3ccc(Cl)cc3)c(-c3ccc(Cl)cc3)n2)CC1
inactive: SR leukemia 23.1% | OVCAR-8 ovarian 68% | OVCAR-5 ovarian 111% | OVCAR-4 ovarian 45.5% | SK-OV-3 ovarian 103% | IGROV1 ovarian 50.7% | OVCAR-3 ovarian 64.3% | HS 578T breast 77.5% | NCI/ADR-RES ovarian 60.4% | T-47D breast 36.1% | BT-549 breast 46.2% | MDA-MB-435 melanoma 48.2% | SW-620 colon 68.8% | HCT-116 colon 25% | HCC-2998 colon 62.4% | KM12 colon 46.1%
active: RPMI-8226 leukemia -39.6%

COc1ccc2[nH]c(O)c(/C=c3/ccc4c(c3)N=C(c3ccc(F)cc3)N=4)c2c1
inactive: SR leukemia 59.8% | RPMI-8226 leukemia 76.5% | OVCAR-8 ovarian 76.9% | OVCAR-5 ovarian 113% | SK-OV-3 ovarian 62.9% | OVCAR-3 ovarian 75.3% | HS 578T breast 51.1% | NCI/ADR-RES ovarian 75.2% | T-47D breast 28.3% | BT-549 breast 26.7% | MDA-MB-435 melanoma 57.8% | SW-620 colon 41.3% | HCC-2998 colon 104% | KM12 colon 74.9%
active: OVCAR-4 ovarian -38.2% | IGROV1 ovarian -7.41% | HCT-116 colon -22.6%

CCN(CC)CCCC(C)Nc1cnc(C(=O)Nc2cc(C)cc3cccnc23)cn1 (configuration not stated)
inactive: SR leukemia 81.9% | RPMI-8226 leukemia 78% | OVCAR-8 ovarian 86.9% | OVCAR-5 ovarian 97.6% | OVCAR-4 ovarian 58.8% | SK-OV-3 ovarian 104% | IGROV1 ovarian 68.7% | OVCAR-3 ovarian 20.5% | HS 578T breast 79.9% | NCI/ADR-RES ovarian 92.7% | T-47D breast 32.6% | BT-549 breast 93.3% | MDA-MB-435 melanoma 83.7% | SW-620 colon 75.3% | HCT-116 colon 18% | KM12 colon 97.9%

COC(=O)c1cc2oc(/C=N/NC(=O)c3cc4oc(-c5cccc(C(F)(F)F)c5)cc4[nH]3)cc2n1Cc1ccccc1
inactive: SR leukemia 33% | RPMI-8226 leukemia 85.6% | OVCAR-8 ovarian 75.2% | OVCAR-5 ovarian 107% | OVCAR-4 ovarian 104% | SK-OV-3 ovarian 110% | IGROV1 ovarian 89.6% | OVCAR-3 ovarian 111% | HS 578T breast 87.5% | NCI/ADR-RES ovarian 97.9% | T-47D breast 94.4% | MDA-MB-435 melanoma 99.6% | SW-620 colon 106% | MCF7 breast 88.8% | HCT-116 colon 67.6% | HCC-2998 colon 90.5% | KM12 colon 88.3%

O=C(OCc1ccc2c(Br)cc(Br)c(O)c2n1)c1cc2ccccc2[nH]1
active: SR leukemia 3.2% | RPMI-8226 leukemia -25.2% | OVCAR-8 ovarian -23.7% | OVCAR-5 ovarian -85.4% | OVCAR-4 ovarian -21.2% | IGROV1 ovarian -91.5% | OVCAR-3 ovarian -80.8% | HS 578T breast -4.51% | NCI/ADR-RES ovarian -55.2% | T-47D breast -69.5% | MDA-MB-435 melanoma -80.6% | SW-620 colon -69.2% | MCF7 breast -35.5% | HCT-116 colon -72.9% | HCC-2998 colon -77.7% | KM12 colon -19%
inactive: SK-OV-3 ovarian 68.8%

Nc1nc2c(c3ncccc13)C(c1ccccc1)Cc1ncccc1-2 (configuration not stated)
inactive: SR leukemia 40.7% | RPMI-8226 leukemia 87.4% | OVCAR-8 ovarian 93.5% | OVCAR-5 ovarian 92.8% | OVCAR-4 ovarian 94.1% | SK-OV-3 ovarian 87.3% | IGROV1 ovarian 63.3% | OVCAR-3 ovarian 62.2% | HS 578T breast 87.2% | NCI/ADR-RES ovarian 67.7% | T-47D breast 71.1% | SW-620 colon 52.9% | MCF7 breast 45.6% | HCT-116 colon 63.2% | HCC-2998 colon 81.7% | KM12 colon 50.4%
active: MDA-MB-435 melanoma -0.757%

NS(=O)(=O)c1ccc(N2N=C(c3ccc(Br)cc3)CC2c2cn(-c3ccccc3)nc2-c2ccc(Cl)cc2)cc1 (configuration not stated)
inactive: SR leukemia 72% | RPMI-8226 leukemia 74% | OVCAR-8 ovarian 90.6% | OVCAR-5 ovarian 102% | OVCAR-4 ovarian 93.7% | SK-OV-3 ovarian 94.7% | IGROV1 ovarian 93.8% | OVCAR-3 ovarian 95.1% | HS 578T breast 100% | NCI/ADR-RES ovarian 86.6% | T-47D breast 69.2% | MDA-MB-435 melanoma 79.6% | SW-620 colon 96.1% | MCF7 breast 53.1% | HCT-116 colon 63% | HCC-2998 colon 77.8% | KM12 colon 74.9%

CC[C@H](Nc1nc(N)nc(C2CC2)c1C#N)c1nc2cccc(NCc3ccc(C(=O)NO)cc3)c2c(=O)n1-c1ccccc1
inactive: OVCAR-5 ovarian 14.8% | HS 578T breast 13.5% | NCI/ADR-RES ovarian 45.8% | BT-549 breast 33.3% | SW-620 colon 11.6%
active: SR leukemia -0.809% | RPMI-8226 leukemia 4.07% | OVCAR-8 ovarian 1.08% | OVCAR-4 ovarian 8.75% | SK-OV-3 ovarian -9.63% | IGROV1 ovarian 2.3% | OVCAR-3 ovarian 9.13% | T-47D breast -5.53% | MDA-MB-435 melanoma 7.07% | HCT-116 colon -59.8% | HCC-2998 colon 0.531% | KM12 colon 8.71%

COc1cc(Cn2c(-c3ccccc3)cc3c2-c2oncc2CC3)cc(OC)c1OC
active: SR leukemia 8.51% | OVCAR-3 ovarian -44.3% | HS 578T breast -1.69% | NCI/ADR-RES ovarian 4.65% | MDA-MB-435 melanoma -58.1%
inactive: RPMI-8226 leukemia 40.5% | OVCAR-8 ovarian 34.2% | OVCAR-5 ovarian 69.1% | OVCAR-4 ovarian 54.8% | SK-OV-3 ovarian 13% | IGROV1 ovarian 18.4% | T-47D breast 38.1% | SW-620 colon 24.3% | MCF7 breast 14.1% | HCT-116 colon 25.3% | HCC-2998 colon 42.7% | KM12 colon 26.2%

COc1ccc(-c2[nH]nc(N)c2-c2cc(OC)c(OC)c(OC)c2)cc1
active: SR leukemia -23.7% | RPMI-8226 leukemia -8.96% | OVCAR-8 ovarian 7.81% | SK-OV-3 ovarian 4.97% | IGROV1 ovarian 1.08% | OVCAR-3 ovarian -28.3% | NCI/ADR-RES ovarian -9.45% | BT-549 breast 3.37% | MDA-MB-435 melanoma -69.2% | KM12 colon 3.55%
inactive: OVCAR-5 ovarian 38.8% | OVCAR-4 ovarian 64.2% | HS 578T breast 25.6% | T-47D breast 52.8% | SW-620 colon 23% | MCF7 breast 16.3%

O=C1OC(c2ccc(-c3ccccc3)cc2)=C/C1=C/c1c(Cl)cccc1Cl
inactive: SR leukemia 69.6% | RPMI-8226 leukemia 84.1% | OVCAR-8 ovarian 105% | OVCAR-5 ovarian 91.7% | OVCAR-4 ovarian 89.8% | SK-OV-3 ovarian 96.7% | IGROV1 ovarian 95.4% | OVCAR-3 ovarian 97.1% | HS 578T breast 85.6% | NCI/ADR-RES ovarian 99.3% | T-47D breast 91.3% | MDA-MB-435 melanoma 104% | SW-620 colon 95.9% | MCF7 breast 76% | HCT-116 colon 63% | HCC-2998 colon 102% | KM12 colon 94.1%

COc1cccc(CC(C)=C(c2ccc(OCCCN(C)C)cc2)c2ccc(OCCCN(C)C)cc2)c1
active: SR leukemia -49.1% | RPMI-8226 leukemia -53.9% | OVCAR-8 ovarian -78.7% | OVCAR-5 ovarian -86.5% | OVCAR-4 ovarian -22.2% | SK-OV-3 ovarian -88.6% | IGROV1 ovarian -82.6% | OVCAR-3 ovarian -89.9% | HS 578T breast -41.4% | NCI/ADR-RES ovarian -70% | T-47D breast -68.2% | MDA-MB-435 melanoma -91.7% | SW-620 colon -80.1% | MCF7 breast -73.6% | HCC-2998 colon -71% | KM12 colon -83%
inactive: BT-549 breast 55.3%

O=C(C=P(c1ccccc1)(c1ccccc1)c1ccccc1)CCl
active: SR leukemia 3.51% | RPMI-8226 leukemia -19.2% | OVCAR-8 ovarian -37.1% | OVCAR-5 ovarian 1.7% | OVCAR-4 ovarian -37.3% | IGROV1 ovarian -69.5% | OVCAR-3 ovarian -85.1% | NCI/ADR-RES ovarian -27% | T-47D breast -73.8% | MDA-MB-435 melanoma -98.6% | SW-620 colon -50.7% | MCF7 breast -16.6% | HCT-116 colon -70.2% | HCC-2998 colon -21.6% | KM12 colon 1.36%
inactive: SK-OV-3 ovarian 24.6% | HS 578T breast 18.6%

O=C(/C=C/c1cccc([N+](=O)[O-])c1)c1ccc(Nc2nc(N3CCCCC3)nc(N3CCCCC3)n2)cc1
active: RPMI-8226 leukemia 7.95% | MDA-MB-435 melanoma -11.7% | HCT-116 colon -34.5%
inactive: SR leukemia 90.6% | OVCAR-8 ovarian 95.2% | OVCAR-5 ovarian 110% | OVCAR-4 ovarian 97.6% | SK-OV-3 ovarian 97.4% | IGROV1 ovarian 88.1% | OVCAR-3 ovarian 91.5% | HS 578T breast 103% | NCI/ADR-RES ovarian 103% | T-47D breast 78.6% | SW-620 colon 94.2% | MCF7 breast 19.4% | HCC-2998 colon 81.8% | KM12 colon 85.5%

CCCCNCC(O)c1cc(-c2ccc(C(F)(F)F)cc2)nc(-c2ccc(C(F)(F)F)cc2)c1 (configuration not stated)
active: SR leukemia -63.7% | RPMI-8226 leukemia -49.9% | OVCAR-8 ovarian -71.1% | OVCAR-5 ovarian -74.9% | OVCAR-4 ovarian -93.9% | SK-OV-3 ovarian -75.8% | IGROV1 ovarian -59.7% | OVCAR-3 ovarian -90.8% | HS 578T breast -57.8% | NCI/ADR-RES ovarian -53.9% | T-47D breast -80.3% | MDA-MB-435 melanoma -68.6% | SW-620 colon -82.1% | MCF7 breast -84.8% | HCT-116 colon -88.5% | HCC-2998 colon -75.8% | KM12 colon -89.2%

COc1c(B(O)O)cccc1-c1nc2ccc3[nH]ncc3c2c2c1CCCC2
active: RPMI-8226 leukemia 7.44% | SK-OV-3 ovarian 6.76% | SW-620 colon 8.47% | MCF7 breast 2.24% | HCT-116 colon 6% | KM12 colon 1.71%
inactive: SR leukemia 13.9% | OVCAR-8 ovarian 17% | OVCAR-5 ovarian 29.5% | OVCAR-4 ovarian 74.2% | IGROV1 ovarian 13.8% | OVCAR-3 ovarian 19.3% | HS 578T breast 14.6% | NCI/ADR-RES ovarian 50.7% | T-47D breast 39.2% | MDA-MB-435 melanoma 38.4% | HCC-2998 colon 53.3%

COc1ccc2cc(-c3nc(C)c(C(C)=O)c(-c4ccc(C)cc4)n3)ccc2c1
inactive: SR leukemia 108% | RPMI-8226 leukemia 86.9% | OVCAR-8 ovarian 93.4% | OVCAR-5 ovarian 93.1% | OVCAR-4 ovarian 92% | SK-OV-3 ovarian 97.5% | IGROV1 ovarian 101% | OVCAR-3 ovarian 94.3% | HS 578T breast 86% | NCI/ADR-RES ovarian 92.5% | T-47D breast 72.1% | MDA-MB-435 melanoma 89.1% | SW-620 colon 91.3% | MCF7 breast 88.3% | HCT-116 colon 86.3% | HCC-2998 colon 109% | KM12 colon 91.7%
